High-throughput results (PubChem BioAssay)
Sampled rows, rich in hits. Any-hit rate of the full collection: about 9.2%.
ELG1 DNA repair: inhibitors of ELG1-dependent DNA repair in HEK293T cells; HEK293T ELG1-luciferase reporter, luminescence, 16 h; DNA damage induced by 5-fluorouridine; Potency, µM (top dose mostly 46.1 µM), for the others: at the top dose activity change, negative = inhibition, usual class: inhibitors; 2.3% of 330,000 active; further: on the % scale 0 is the no-effect control and ±100 the full control effect; nearly all actives have a fitted effect of over 55% in size
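Luminescence from the luciferase reporter, measured 30 min after ONE-Glo reagent at room temperature, was the read-out. Beforehand, 2,000 cells per well were exposed for 16 hr at 37 °C to 5-fluorouridine together with compound or vehicle.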
FLuc modulator: counter-screen for miR-21 project: firefly luciferase inhibitors or activators; Potency, µM (highest dose often 57.5 µM), inactives show at the highest dose activity change, negative = inhibition, most hits filed as inhibitors; 6.9% of 360,000 active; P08659; purified FLuc, Km substrates, luminescence inhibition;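 further: plate controls were vehicle for no effect and reference inhibitor for full effect; nearly all actives have a fitted effect of over 55% in size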
Target sequence (P08659 whole entry, looked up): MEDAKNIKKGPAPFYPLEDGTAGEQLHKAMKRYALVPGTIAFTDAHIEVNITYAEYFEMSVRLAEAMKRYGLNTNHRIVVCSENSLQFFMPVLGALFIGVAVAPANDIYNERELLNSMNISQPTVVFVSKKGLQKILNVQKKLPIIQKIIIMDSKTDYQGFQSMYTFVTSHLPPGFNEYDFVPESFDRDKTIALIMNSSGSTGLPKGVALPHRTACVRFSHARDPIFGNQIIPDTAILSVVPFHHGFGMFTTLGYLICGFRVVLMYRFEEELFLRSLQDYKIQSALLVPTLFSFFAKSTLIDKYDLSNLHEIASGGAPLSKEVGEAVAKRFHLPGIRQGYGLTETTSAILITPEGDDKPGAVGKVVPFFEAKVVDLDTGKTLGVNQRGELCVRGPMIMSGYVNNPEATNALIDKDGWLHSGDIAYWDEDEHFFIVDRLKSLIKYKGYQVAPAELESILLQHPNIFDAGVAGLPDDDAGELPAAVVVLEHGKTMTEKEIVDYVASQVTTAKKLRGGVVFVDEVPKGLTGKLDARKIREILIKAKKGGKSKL
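Purified P. pyralis luciferase, 10 nM final, with Km-level 10 uM D-luciferin and 10 uM ATP in 50 mM Tris acetate pH 7.5, 10 mM Mg acetate, 0.01% Tween-20, 0.05% BSA; 6-point qHTS titration about 60 µM downward; luminescence read.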
NPC1 promoter act: activates the NPC1 promoter | Potency, µM (highest dose often 9.22 µM), for the others: top-dose activation, usual class: activators | 2.4% of 320,000 active | AID 485313 | Huh7 NPC1 promoter luciferase reporter, 24 h; further: % of control where 0% means no effect; nearly all actives have a fitted effect of over 60% in size
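In 1536-well qHTS, Huh7 cells harboring an NPC1 promoter–luciferase construct received compound for 24 h; activation was quantified by luminescence following luciferase reagent addition.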
Rab9 prom act: activates the Rab9 promoter. 2.8% of 320,000 active. Potency, µM (titrated, usually from 9.22 µM), for the others: at the top dose activation, negative = inhibition, hits mostly activators. AID 485297. Huh7 Rab9 promoter-luciferase reporter, luminescence, 24 h; further: % of control where 0% means no effect; nearly all actives have a fitted effect of over 60% in size
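Measured in stably transfected Huh7 cells bearing a Rab9 promoter–luciferase construct: 24 h compound treatment at 37 °C, followed by luminescence detection.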
SMN2 splice up: increases expression of the SMN2 splice variant. Potency, µM (doses to about 46.1 µM), inactives show at the highest dose activity change, positive = activation, usual class: activators. 2.8% of 210,000 active. HEK293 SMN2-luciferase splicing reporter, luminescence, 30-36 h. AID 1458; further: % of control where 0% means no effect; nearly all actives have a fitted effect of over 55% in size
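HEK293 cells carry an SMN2 minigene-luciferase reporter in which exon 7 inclusion puts luciferase in frame. Cells were seeded at 2000 cells/well, attached for 10-12 hours, then exposed to compounds for 30-36 hours at 37C before ONE-Glo luminescence.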
ELG1 genotox: inducers of genotoxicity in HEK293T ELG1-luciferase cells. 1.3% of 330,000 active. Potency, µM (doses to about 46 µM), inactives show top-dose activity change, positive = activation, actives largely listed as activators. HEK293T ELG1-luciferase reporter, luminescence, 16 h; further: % of control where 0% means no effect; nearly all actives have a fitted effect of over 60% in size
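HEK293T cells expressing luciferase-tagged ELG1 were treated with compound or DMSO for 16 hr at 37°C. Luciferase activity was then read after 30 min with ONE-Glo at room temperature; rising signal flags genetic stress.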
* = called active by the depositor; ? = inconclusive; . = no result given. The call rests on the fitted dose curve; in most records, active means well fitted curve in the direction sought with a large enough effect; inconclusive means small, poorly fitted or top-dose-only effect, or another doubt; inactive means no such curve, though single readings can be large; an effect the other way counts as inactive or inconclusive. Potency means the concentration at half of the fitted maximal effect.

SMILES	ELG1 DNA repair	FLuc modulator	NPC1 promoter act	Rab9 prom act	SMN2 splice up	ELG1 genotox
Oc1ccccc1/C=N/Nc1cccc2cccnc12	?	1.5µM*	?	13%	?	?
O=C(Nc1cc(Cl)cc(Cl)c1)c1ccc(F)c(S(=O)(=O)NC2CCCC2)c1	.	3%	.	.	.	.
Cc1cccc(N2CCN(C(=O)Cn3c(=O)c4cccn4c4ccc(F)cc43)CC2)c1C	.	-1%	.	.	.	.
COc1ccccc1N(C)S(=O)(=O)c1ccc(C(=O)Nc2ccc(N3CCOCC3)cc2)cc1	23µM*	3%	0%	-6%	-46%	-11%
CCOC(=O)CC1COCCN1C(=O)c1ccc2oc(Cc3ccccc3)nc2c1 (centres undefined)	?	12µM*	?	3.2µM*	.	?
COC(=O)c1cccc(NC(=O)Nc2ccccc2OC)c1	?	12µM*	16%	?	.	?
Clc1ccc(-n2ncc3c(N4CCCCCC4)ncnc32)cc1	?	0.19µM*	-11%	-18%	-101%	0.15µM*
CSc1cccc(NC(=O)C2CCCN(S(=O)(=O)c3ccc4c(c3)CCCN4C(C)=O)C2)c1 (centres undefined)	.	-9%	.	.	.	.
COc1ccc(OCc2cc(C(=O)NC3CCOCC3)no2)c2ccccc12	12%	-5%	-4%	4%	.	0%
CC1CCN(c2ncnc3c2nnn3C)CC1	.	7%	.	.	.	.
Cc1ccc2oc3nc(C)c(C(=O)O)cc3c(=O)c2c1	?	13µM*	2.8µM*	2.2µM*	5.6µM*	24%
COc1ccc(-n2ncc3c(N4CCCCC4)ncnc32)cc1	?	0.17µM*	-17%	?	-111%	0.065µM*
COc1ccc(C(CNC(=O)c2oc3c(Cl)cccc3c2C)N2CCCC2)cc1 (centres undefined)	?	-11%	-2%	-6%	.	8%
COc1ccc2c(c1)c1c(c(=O)n(Cc3ccccc3)c(=O)n1Cc1ccccc1)n2C	.	-2%	.	.	.	.
CC1CCc2nc(NC(=O)C3CC3)sc2C1 (centres undefined)	?	24µM*	?	?	?	16%
Cc1ccc(C)c(C(=O)O/N=C(\N)c2ccc(Br)cc2)c1	?	15µM*	?	27%	?	?
O=C(CN1CCN(CC(=O)Nc2ccccc2Cl)CC1)Nc1ccc2c(c1)OCCO2	?	-1%	-5%	-1%	-7%	-7%
C(=C\c1cc(/C=C/c2ccccc2)ncn1)/c1ccccc1	?	12µM*	7%	10%	-5%	?
Cc1c(NC(=O)c2cc(-c3ccccc3)nc3ccccc23)c(=O)n(-c2ccccc2)n1C	5.8µM*	.	.	.	.	-4%
Cc1ccc(Cl)cc1-c1ccc(C=Nc2ccc(N3CCOCC3)cc2)o1	?	-20%	-1%	3%	-62%	0%
COC(=O)c1ccc(COC(=O)CCC(=O)c2cccs2)cc1	?	-12%	18%	?	16%	17%
Cc1c(CCC(=O)NCCCC(=O)O)c(=O)oc2cc3oc4c(c3cc12)CCCC4	?	19µM*	0%	2%	.	6%
COc1cc(C(=O)N2CCN(C(=O)c3cc(-c4ccc(Br)cc4)n[nH]3)CC2)cc(OC)c1OC	-10%	11µM*	1%	2%	.	2%
O=C(Nc1ccc(Cc2ccc(NC(=O)C3CC3)cc2)cc1)C1CC1	7%	0%	-5%	-1%	-25%	8%
